Compound activity (PubChem)
The list is not random: actives were taken first. Their share in the collection is about 3.5%.
TEAD-YAP inh: TEAD-YAP interaction inhibition; HEK-TIYL cells, TEAD-Gal4/YAP UAS-luciferase luminescence; inhibition, % at 9.12 µM; 1.4% of 640,000 active; AID 1259422; in the data active = inhibition above about 32%
MITF inh: inhibitors of human MITF | O75030 | AlphaScreen MITF homodimerization, bead proximity signal | inhibition, % at 2.6 µM | 0.91% of 650,000 active | AID 1259374; in the data active = inhibition above about 50%
Target sequence (O75030 whole entry, looked up): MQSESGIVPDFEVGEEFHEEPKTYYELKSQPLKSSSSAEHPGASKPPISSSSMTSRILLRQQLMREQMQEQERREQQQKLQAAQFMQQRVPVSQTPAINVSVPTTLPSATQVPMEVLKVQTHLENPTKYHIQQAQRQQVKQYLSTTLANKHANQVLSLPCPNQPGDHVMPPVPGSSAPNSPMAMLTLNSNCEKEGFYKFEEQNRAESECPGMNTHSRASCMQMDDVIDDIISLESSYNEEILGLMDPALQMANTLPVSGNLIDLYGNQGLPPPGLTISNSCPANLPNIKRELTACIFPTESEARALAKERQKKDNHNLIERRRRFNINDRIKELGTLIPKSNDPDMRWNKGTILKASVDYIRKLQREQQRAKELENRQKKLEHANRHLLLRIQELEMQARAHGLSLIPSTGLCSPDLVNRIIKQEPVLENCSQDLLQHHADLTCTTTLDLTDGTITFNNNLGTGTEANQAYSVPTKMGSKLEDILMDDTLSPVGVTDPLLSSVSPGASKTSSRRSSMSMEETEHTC
FBW7 activator: human FBW7 E3 ligase activation, primary screen. Q969H0. 0.13% of 650,000 active. normalized activity (activation), % at 26.1 µM. AlphaScreen FBW7–phospho-cyclin E peptide binding, activator screen. AID 1259310; in the data active = normalized activity above about 1.9%;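 also: purified mutant Fbw7 with reduced substrate affinity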
GPR151 ag: human GPR151 activation; activation, % at 11.2 µM; PathHunter beta-arrestin GPR151 cells, luminescence; 1% of 650,000 active; Q8TDV0; in the data active = activation above about 4.9%
GPR151 confirm: confirmation of human GPR151 activators | shares compounds with GPR151 ag | GPR151 PathHunter beta-arrestin cells, luminescence, 90 min; % of EA-reagent control over plate median | activation, % at 11.2 µM | 6,700 tested, under 10 active;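 active = mean percent activation across replicates above the confirmation screen cutoff of 4.91%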
GPR119 counter: counter-screen for GPR151 activators: effect on human GPR119. activation, % at 11.2 µM. GPR119 PathHunter beta-arrestin cells, luminescence, 90 min; 0 = compound-well median, 100 = enzyme-acceptor control. 0.3% of 6,700 active. shares compounds with GPR151 ag;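 active = mean percent activation in the counterscreen above 29.09%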;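 also: counterscreen on off-target GPR119 to flag nonselective hits from the GPR151 activator screen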
Each line names hits and unclear results; the compound was inactive in the other large screens (follow-up assays come after a bar, where shown); ! = repeats disagree.

CCOC(=O)CC1(NCc2c(C(=O)N3CCCC3)nc3ccccn23)CCCCC1	none
COc1ccc(N/C=C/C(=O)c2ccc(OC)c(OC)c2)cc1	none
O=C(Nc1cccc2ncccc12)C12CC3CC(CC(C3)C1)C2	none
CN(C)S(=O)(=O)c1ccc(C(=O)CSc2n[nH]c(N)n2)cc1	GPR151 ag 9.6 | GPR151 confirm inactive | GPR119 counter inactive
O=C(CSc1nc2ccc(NC(=O)c3ccccc3)cc2s1)NCc1ccccc1	none
O=C(CSc1nnc2ccc(-c3cccnc3)nn12)N1CCc2ccccc21	GPR151 ag 5.4 | GPR151 confirm inactive | GPR119 counter inactive
CCC12CN3CC(CC)(CN(C1)C31C(=O)Nc3ccccc31)C2=O (stereo not drawn)	none
CC1=CC(C)(C)N(S(C)(=O)=O)c2ccc(OS(C)(=O)=O)cc21	none
Cc1cccc(NC(=O)N2CCC(NC(=O)C3CCCCC3)CC2)c1	GPR151 ag 5.9 | GPR151 confirm inactive | GPR119 counter inactive
O=C(Cc1ccc(F)cc1)NCc1ccccc1	GPR151 ag 5.2 | GPR151 confirm inactive | GPR119 counter inactive
COc1ccc(Cl)cc1NC(=S)N(Cc1cccc(Br)c1)CC1CCC(C(=O)O)CC1 (stereo not drawn)	GPR151 ag 15.2 | GPR151 confirm inactive | GPR119 counter inactive
O=C(NCc1ccccc1)c1cnc(-c2ccccc2)s1	GPR151 ag 6.6 | GPR151 confirm inactive | GPR119 counter inactive
Cn1cnnc1-c1ccc(Nc2nccc(-c3cccc(Nc4ccccc4)c3)n2)cc1	none
Cc1ccc(NC(=O)NC2(C(=O)NCc3ccncc3)CCCCC2)cc1	GPR151 ag 5.4 | GPR151 confirm inactive | GPR119 counter inactive
COC(=O)CN(c1ccc(Cl)cc1Cl)S(C)(=O)=O	GPR151 ag 7.3 | GPR151 confirm inactive | GPR119 counter inactive
CCOC(=O)/C(N=Nc1ccc([N+](=O)[O-])cc1)=C(\O)CCl	none
O=C(COc1ccc(Cl)cc1Cl)Nc1cc(-c2ccccc2)nn1CCO	GPR151 ag 5.9 | GPR151 confirm inactive | GPR119 counter inactive
CCN1C(=O)c2cccc3c(NC(=O)C(c4ccccc4)c4ccccc4)ccc1c23	none
O=C(Cc1cccc(F)c1)NCCn1nc(-c2ccco2)ccc1=O	none
O=C1N[C@@H](Cc2ccc(Cl)cc2)C(=O)N2CCN(C(=O)c3cc(Cl)cc(Cl)c3)C[C@H]12	GPR151 ag 15 | GPR151 confirm inactive | GPR119 counter inactive
O=C(c1ccc(Cl)cc1)c1cc(NC(=O)c2cc(Br)cc(Br)c2O)ccc1Cl	GPR151 ag 8.2 | GPR151 confirm inactive | GPR119 counter inactive
CCOC(=O)CC1=CSC2=NC(C(F)(F)F)(C(F)(F)F)NC(=O)N12	GPR151 ag 5.6 | GPR151 confirm inactive | GPR119 counter inactive
COc1cccc(NC(=O)CSc2nc3ccc(OC)cc3cc2C#N)c1	GPR151 ag 5.1 | GPR151 confirm inactive | GPR119 counter inactive
Cc1ccc(CNC(=O)CC(C)S(=O)(=O)c2cc3c(cc2C)NC(=O)CO3)cc1 (stereo not drawn)	GPR151 ag 5.3 | GPR151 confirm inactive | GPR119 counter inactive
O=C(Nc1ccccc1)c1cc(N2CCN(c3ccccn3)CC2)nc2ccccc12	GPR151 ag 5.1 | GPR151 confirm inactive | GPR119 counter inactive
CCCCN(CCCNC(=O)c1c(C)cc(=O)oc1C)c1ccccc1	none
Cc1cc2c(cc1S(=O)(=O)Nc1ccccc1Br)OCCN2C	GPR151 ag 9.7 | GPR151 confirm inactive | GPR119 counter inactive
COc1ccc(-n2c(C)cc(/C=C3/NC(=O)NC3=O)c2C)cc1	none
O=C(CCN1CCOCC1)Nc1ccccc1Cl	none
CCCCOC(=O)C1=C(C)NC(=O)NC1c1cc2c(cc1Br)OCO2 (stereo not drawn)	GPR151 ag 5.1 | GPR151 confirm inactive | GPR119 counter inactive
CCN(CC)C(=O)C1CCCN(c2nc3ncnc(Nc4ccc(Oc5ccccc5)cc4)c3[nH]2)C1 (stereo not drawn)	GPR151 ag 5.8 | GPR151 confirm inactive | GPR119 counter inactive
COc1ccc(C(=O)Nn2c(-c3cc(OC)c(OC)c(OC)c3)nc3ccccc3c2=O)cc1OC	none
CN1CCN(C(=O)c2cc3ccccc3nc2Cl)CC1	GPR151 ag 8.0 | GPR151 confirm inactive | GPR119 counter inactive
Cn1c(CCNC(=O)CCc2nnc(Cc3c[nH]c4ccccc34)o2)nc2ccccc21	none
CCOC(=O)CNC(=O)c1cnc(N2CCN(c3ccccc3OC)CC2)c2ccccc12	none
Oc1cccc(-c2cncc(-c3ccc(N4CCOCC4)cc3)n2)c1	none
COC(=O)c1sc(NC(=O)c2ccccc2Cl)c(C#N)c1C	none
COc1cc(N2CCOCC2)ccc1Nc1ncc(Cl)c(Nc2ccccc2C(=O)NC2CC2)n1	none
COc1ccccc1C1C=C(c2ccc(I)cc2)Nc2ncnn21 (stereo not drawn)	GPR151 ag 7.4 | GPR151 confirm inactive | GPR119 counter inactive
c1ccc(-c2nc(NCCCn3ccnc3)cc(-c3ccncc3)n2)cc1	none
Cc1ccc(N2C(=O)N(CC(=O)Nc3ccccc3C(F)(F)F)C(=O)C2C)cc1 (stereo not drawn)	none
N#CCC(=O)N/N=C/c1cccc(O)c1	none
CC1CCN(S(=O)(=O)c2ccc(C(=O)Nc3nc(-c4ccncc4)cs3)cc2)CC1	GPR151 ag 4.9 | GPR151 confirm inactive | GPR119 counter inactive
Cn1c(=O)cc(OCCCC(=O)N2CCOCC2)c2ccccc21	none
CCOC(=O)C1=C(C)N=c2s/c(=C\c3ccco3)c(=O)n2C1c1cccs1 (stereo not drawn)	GPR151 ag 7.5 | GPR151 confirm inactive | GPR119 counter inactive
Cc1cc2c(c(-c3cnccn3)c1)OC(CNC(=O)c1ccc(CN3CCCCC3)cc1)C2 (stereo not drawn)	none
Cc1cn2c(=O)c(C(=O)N(C)CC(=O)N(C)C)cnc2s1	none
CC(C)(C)c1ccc(C(=O)Nc2cc3cccc([N+](=O)[O-])c3oc2=O)cc1	none
COC(=O)c1ccc(-c2ccco2)n1CC(=O)N1CCN(c2ccc(F)cc2)CC1	none
c1cncc(-c2cc(NCc3ccco3)nc(-c3ccncc3)n2)c1	GPR151 ag 5.1 | GPR151 confirm inactive | GPR119 counter inactive
CNc1nc(Nc2cccc3ccccc23)nc(OCC(F)(F)F)n1	none
Cc1ccoc1C(=O)NCC1Cc2cc(-c3cnccn3)cc(Cl)c2O1 (stereo not drawn)	none
COc1ccc(-n2cc(-c3ccccc3)c3c(NCc4ccc5c(c4)OCO5)ncnc32)cc1	GPR151 ag 6.1 | GPR151 confirm inactive | GPR119 counter inactive
Cc1ccc(N2C(=O)C(Cl)=C(N3CCCCC3)C2=O)cc1	GPR151 ag 7.5 | GPR151 confirm inactive | GPR119 counter inactive
O=C1N=C(N2CCCCC2)S/C1=C\c1ccco1	none
